This passage reports growth results from PubChem BioAssay (NCI).

Compounds without any hit were thinned out: in the full panel of roughly 83,000, 20% have a hit.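 A percent growth of 40 corresponds to 60% growth inhibition; 0 means no net growth; -100 means all cells died. Active threshold: below 10.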 A number with no mark means an inactive call. Calls of active or inactive are those of the source.

The experiment has as its system MOLT-4 leukemia. As to the kind of experiment: NCI-60 one-dose screen, 48 h (100 = growth as untreated, 0 = no growth, -100 = all killed). Particulars: 10 µM unless noted. On the procedure: Growth inhibition of the MOLT-4 human tumor cell line is measured as a screen for anti-cancer activity. Cells are grown in 96 well plates and exposed to the test compound for 48 hours. Compounds are tested at a single concentration, which is 10^-5 M for most compounds. The reported endpoint is percent growth (GI% or GIPRCNT), where numbers from 0 - 100% represent growth inhibition, and numbers from -100% - 0 represent cell death. For example, a value of 40 represents 60% growth inhibition. A value of 0 means no net growth occurred over the course of the experiment. A value of -40 indicates 40% of cells at the beginning of the experiment died by the end of the experiment. A value of -100 means all cells are dead at the end of the experiment.
NCI-60 Human Tumor Cell Lines Screen was performed using the standard one-dose NCI protocol, which is described in more detail at https://dtp.cancer.gov/discovery_development/nci-60/default.htm.
Compounds with GIPRCNT values below 10 were considered active. Activity score was based on GIPRCNT using the following formula: […]
Score is 0 for GIPRCNT values of 100 or above, 50 for GIPRCNT values of 0, and 100 for GIPRCNT values of -100.
As to `O=[N+]([O-])c1ccc(-c2cc3c(Nc4ccc(Cl)c(C(F)(F)F)c4)ncnc3s2)cc1`, the growth was 9.22% (active).

Consider `Cc1cc(-c2ccccc2)cc(SC#N)[n+]1[O-]`, for which the growth was 10.1%.

For `COc1ccc(OC)c(Nc2nc3nonc3nc2Nc2cccc(Br)c2)c1`, the growth was 3.8% (active).

As to `O=C(O)C1C[C@](O)(c2ccc(F)cc2)[C@@H](c2ccc(F)cc2)O1` (stereo not given in full), the growth was 97.2%.

Take `O=C1Nc2ccccc2/C1=N/N=C/c1ccc(OC2OC(CO)C(O)C(O)C2O)cc1` (stereo not given): the growth is 112%.

For `[2H]c1nc(Nc2ncc(F)c(-c3cc(F)c4nc(C)n(C(C)C)c4c3)n2)c([2H])c([2H])c1CN1CCN(C([2H])([2H])C([2H])([2H])[2H])CC1`, the growth is 21.1%.

As to `CCOC(=O)c1c2c(c(C)n1C)-c1nn(Cc3ccc(OC)cc3)cc1CC2`, the growth was 69.4%.

Regarding `CCNCCNc1cc(-c2ccc(F)cc2)c(C#N)c2nc3ccccc3n12`, the growth was 61.4%.

Take `CC(=O)Nc1cccc(C2=CC(c3ccc(C)cc3)n3ncnc3N2)c1` (stereo not given): the growth was 87.9%.

As to `COc1cc(/C=C2\C=C(c3ccccc3)N(CCc3ccccc3)C2=O)cc(OC)c1OC`, the growth is 94.8%.

Regarding `CC(C)OC(=O)NNC(=O)c1ccncc1`, the growth is 102%.

On to `CCCCCCN(CCCCCC)CC(O)c1cccc2ccc(Cl)cc12` (stereo not given), for which the growth is 37.8%.

Take `CCOC(=O)C(O)C(O)(c1ccccc1)c1ccccc1` (stereo not given): the growth was 95.1%.

As for `NC(N)=N/N=C/CO`, the growth was 95.7%.

Turning to `CC1(C)N=C(N)N=C(N)N1c1ccc(Cl)c(Cl)c1`, the growth is 34.6%.

As to `O=c1oc2ccc(Cl)cc2cc1-c1cs/c(=N/N=C\c2ccc(Cl)cc2)n1/N=C/c1ccc(Cl)cc1`, the growth is 93.8%.

Turning to `CCNCCNc1cc(C2CCCC2)c(C#N)c2nc3ccccc3n12`, the growth is -17.9% (active).

For `Cc1nc(-c2ccccc2)cc2c(O)c(C(=O)N/N=C/c3ccc(N(C)C)cc3)[nH]c(=O)c12`, the growth is 22.9%.

For `CC(C)CCC[C@@H](C)[C@H]1CCC2C3=CCC4C(=O)C=CC(=O)C4C3CC[C@@]21C` (stereo not given in full), the growth was 10.4%.

Take `COc1ccc(Cn2cnc3cc(C(=O)Nc4cccc5ccccc45)ccc32)c(OC)c1`: the growth was 6.04% [30 µM] (active).

With `CCn1c(Sc2nnc(NC(C)=O)s2)nc2c1c(=O)n(C)c(=O)n2C`, the growth is 113%.

As to `Cc1nc2ccc(C(=O)NCc3cc(C(=O)O)c(C)o3)cc2nc1C`, the growth is 106%.

Regarding `O=C(c1ccccc1)c1ccc(Cl)c([N+](=O)[O-])c1`, the growth is 11.9%.

For `Cc1nc(Nc2ccc(NC(=S)Nc3ccccc3)cc2)c2ccccc2n1`, the growth is 85.6%.

As to `CCOC(=O)c1nnn(C(Cc2ccccc2Cl)C(=O)OCC)c1C` (stereo not given), the growth was 94.6%.

With `COc1ccccc1NC(=O)Nc1ccc(-c2nc3ccccc3o2)cc1`, the growth is 75.1%.

Regarding `CN(C)CCCCNc1ccc(NCCCCN(C)C)c2c1C(=O)c1c(O)ccc(O)c1C2=O`, the growth was -34.6% (active).

Turning to `CC(=O)Nc1ccc2c(c1)Cc1c(F)cccc1-2`, the growth is 111%.

For `CN(C)CCN1C(=O)c2cccc3c(-c4ccc(-c5nc6c7ccccc7c7ccccc7c6[nH]5)cc4)ccc(c23)C1=O`, the growth was 84%.

Consider `O=C(NCOC(O)C(Cl)(Cl)Cl)NCOC(O)C(Cl)(Cl)Cl` (stereo not given), for which the growth was 98.9%.

As for `CCN(CC)CCCC(C)NCc1ccccc1` (stereo not given), the growth was 110%.

In the case of `NC(=O)c1c(NC(=O)c2ccc(C(F)(F)F)cc2Cl)sc2c1CCC(=O)C2`, the growth was -12.9% (active).

For the molecule `Cc1cc(C)on1`, the growth was 92.3%.

For `COc1cc(-c2cc(-c3ccc(Nc4nc(Nc5ccccc5)nc(Nc5ccc(Cl)cc5)n4)cc3)nc(N)n2)cc(OC)c1OC`, the growth is 38.4%.

On to `Nc1ccc(S(=O)(=O)Nc2ccsc2-c2nc(-c3ccccc3)no2)cc1`, for which the growth was 36.5%.

For `CC(C)n1nc(C#Cc2cccc(NC(=O)c3cccc(C(F)(F)F)c3)c2)c2c(N)ncnc21`, the growth was 2.57% (active).

With `N=C(N)c1ccc(-c2ccc(-c3ccc(Cl)cc3Cl)o2)cc1`, the growth is -29.2% (active).

Regarding `N=C(N)c1ccc(-c2ccc(-c3ccc(Cl)c(Cl)c3)o2)cc1`, the growth was -31% (active).

For `Clc1ccc(-c2cn(-c3ccccc3)c(-c3ccccc3)n2)cc1`, the growth is 7.71% (active).

As to `NC(=O)CC1(O)C=C(Br)C(=O)C(Br)=C1`, the growth is -53% (active).
